# Results reported in PubChem BioAssay (NCI).
# About 83,000 compounds went through this panel and 20% of them were active in at least one assay; those are over-represented in the sample as a whole.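 Method: cells in 96-well plates; compound added at one concentration; 48 h incubation; percent growth measured; values under 10 scored active.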 Activity calls are given as the source filed them.
# Test system: HOP-62 NSCLC
# Experiment: NCI-60 one-dose screen, 48 h (100 = growth as untreated, 0 = no growth, -100 = all killed)
# Details: 10 µM
row,Compound,growth
1,C=C1CCC2C3(C)COC(c4c(F)cccc4F)OC3CCC2(C)C1CC(O)C1=CCOC1=O (configuration not stated),86% (inactive)
2,Brc1ccc(/C=C/c2n(Cc3ccc4ccccc4c3)c3ccccc3[n+]2Cc2ccc3ccccc3c2)cc1,-74.3% (active)
3,O=C(Nc1ccc(I)cc1)Nc1nc2ccc([N+](=O)[O-])cc2s1,-90.4% (active)
4,O=C(N/N=C/c1ccc(B(O)O)o1)c1[nH]c2ccc(Br)cc2c1-c1ccccc1,44.3% (inactive)
5,CONC[C@]1(C)C=C2C(=O)[C@](C)(O)C3(CC3)C(C)=C2[C@H]1O,-21.7% (active)
6,O=C(Nc1cccc(-c2cn(-c3ccc4oc(=O)ccc4c3)nn2)c1)Nc1cc(C(F)(F)F)cc(C(F)(F)F)c1,1.89% (active)
7,CCCCCCCCCCCCCCCCCCCC(=O)NCCc1c[nH]c2ccc(OC(=O)CCCC(=O)OCCOOCCOOCCOOCCOOCCOOCCOOCCOOCCOOCCOOCCOOCCOOCCOC)cc12,120% (inactive)
8,COc1ccc(/C(C)=N/N=C2C(=O)N(C)c3ccc(Br)cc32)cc1S(N)(=O)=O,36.2% (inactive)
9,N#Cc1c(NC(=O)c2ccc(C(F)(F)F)cc2C(F)(F)F)sc2c1CCC(=O)C2,7.49% (active)
10,CNCc1cccc2c1OCCCCCC[C@@](C)(O)CC1(CC1)S(=O)(=O)c1ccc(cc1)-c1cnc(N)c(n1)C(=O)N2,-84.3% (active)
11,COc1cc(OC(F)(F)F)ccc1C(=O)Nc1sc2c(c1C#N)CCC(=O)C2,84.8% (inactive)
12,Nc1n[nH]c2cccc(C#Cc3cccc(NC(=O)Nc4cc(C(F)(F)F)cc(C(F)(F)F)c4)c3)c12,-55.3% (active)
13,N#Cc1c(-c2ccc(F)cc2)nc(SCc2ccc([N+](=O)[O-])cc2)nc1N1CCOCC1,34.7% (inactive)
14,CC1=N/C(=C\c2ccc(N(C)C)cc2)C(=O)N1CCc1ccc(S(N)(=O)=O)cc1,84.4% (inactive)
15,CN(CCF)c1ccc(/C=C/C(=O)c2ccc(N)cc2O)cc1,106% (inactive)
16,O=C(c1ccc(Cl)cc1)C1[C@H](c2ccccc2Br)[C@@H](c2ccccc2)NC12C(=O)Nc1ccccc12 (some centres not stated),43.6% (inactive)
17,O=C(Nc1cc(Cl)cc(Cl)c1)Nc1cc(Cl)cc(Cl)c1,-30.3% (active)
18,O=C(c1ccc(O)cc1)C1[C@H](c2ccc(Br)cc2)[C@@H](c2ccccc2)NC12C(=O)Nc1ccc(Br)cc12 (some centres not stated),-36.2% (active)
19,COc1ccccc1[C@H]1C(C(=O)c2ccc(O)cc2)C2(N[C@@H]1c1ccccc1)C(=O)Nc1ccc(Br)cc12 (some centres not stated),51.3% (inactive)
20,CN1CCN(c2ccc(C(=O)/C=C/c3ccc(C#N)cc3)cc2)CC1,89.1% (inactive)
21,CC(C)(C)Nc1nc2cc(Cl)c(Cl)cc2nc1S(C)(=O)=O,88.1% (inactive)
22,COc1cc(/C=C/C(=O)c2cc(OC)c(OC)c(OC)c2)ccc1Oc1nc(Nc2ccc(F)cc2)nc(N(C)C)n1,-44.5% (active)
23,C=C1CCC2C3(C)COC(c4cc(F)cc(F)c4)OC3CCC2(C)C1C/C=C1/C(=O)OCC1O (configuration not stated),-64.1% (active)
24,Cc1cc(C(F)(F)F)ccc1C(=O)Nc1sc2c(c1C#N)CCC(=O)C2,1.05% (active)
25,N#Cc1c(Cl)nc(SCc2ccc(F)cc2)nc1-c1ccc(F)cc1,101% (inactive)

# Test system: NCI-H460 lung
# Experiment: as above
# Details: 10 µM
row,Compound,growth
1,COc1ccc(N2N=C(c3ccc4c(c3)OCCO4)CC2c2cccc(NC(=O)CCCNS(=O)(=O)c3ccc(F)cc3)c2)cc1 (configuration not stated),64.8% (inactive)
2,COc1cc(/C=N/NC(=O)c2ccc3nc(-c4ccc(Cl)cc4)[nH]c3c2)cc(OC)c1OC,-34.8% (active)
3,O=C(N=Nc1c(O)[nH]c2ccc(Br)cc12)c1ccc2nc(-c3ccccc3)[nH]c2c1,-73.5% (active)
4,COc1ccccc1[C@H]1C(C(=O)c2ccc(Cl)cc2)C2(N[C@@H]1c1ccccc1)C(=O)Nc1ccc(Cl)cc12 (some centres not stated),8.58% (active)
5,O=c1cc(-c2ccccc2)oc2cc(OCCCNCc3ccccc3)cc(O)c12,-53.4% (active)
6,O=C1Nc2cc(-c3ccc(NC(=O)c4cccs4)cc3)ccc2/C1=C/c1ccc[nH]1,83% (inactive)
7,O=C(c1ccc(O)cc1)C1[C@H](c2ccc(Br)cc2)[C@@H](c2ccccc2)NC12C(=O)Nc1ccccc12 (some centres not stated),2.57% (active)
8,C=C1CCC2C3(C)COC(c4ccccc4F)OC3CCC2(C)C1C/C=C1/C(=O)OCC1O (configuration not stated),-14.6% (active)
9,C=C1CCC2C3(C)COC(c4c(F)cccc4F)OC3CCC2(C)C1C/C=C1/C(=O)OCC1O (configuration not stated),-22.3% (active)
10,COc1cccc(/C=C2\N=C(C)N(CCc3ccc(S(N)(=O)=O)cc3)C2=O)c1,105% (inactive)
11,C=C1CCC2C3(C)COC(c4cccc(F)c4)OC3CCC2(C)C1CC(O)C1=CCOC1=O (configuration not stated),82.2% (inactive)
12,Cn1cc(-c2cc(N)n3nc(-c4c[nH]c5ccc(Br)cc45)cc3n2)c2cccnc21,-35.7% (active)
13,C=C1CCC2C3(C)COC(c4c(F)cccc4F)OC3CCC2(C)C1CC(O)C1=CCOC1=O (configuration not stated),89.2% (inactive)
14,Brc1ccc(/C=C/c2n(Cc3ccc4ccccc4c3)c3ccccc3[n+]2Cc2ccc3ccccc3c2)cc1,-66.2% (active)
15,O=C(Nc1ccc(I)cc1)Nc1nc2ccc([N+](=O)[O-])cc2s1,-72.1% (active)
16,O=C(N/N=C/c1ccc(B(O)O)o1)c1[nH]c2ccc(Br)cc2c1-c1ccccc1,11% (inactive)
17,CONC[C@]1(C)C=C2C(=O)[C@](C)(O)C3(CC3)C(C)=C2[C@H]1O,-24.4% (active)
18,O=C(Nc1cccc(-c2cn(-c3ccc4oc(=O)ccc4c3)nn2)c1)Nc1cc(C(F)(F)F)cc(C(F)(F)F)c1,27.8% (inactive)
19,CCCCCCCCCCCCCCCCCCCC(=O)NCCc1c[nH]c2ccc(OC(=O)CCCC(=O)OCCOOCCOOCCOOCCOOCCOOCCOOCCOOCCOOCCOOCCOOCCOOCCOC)cc12,50.4% (inactive)

row,Compound,growth
1,COc1ccc(/C(C)=N/N=C2C(=O)N(C)c3ccc(Br)cc32)cc1S(N)(=O)=O,74.8% (inactive)
2,N#Cc1c(NC(=O)c2ccc(C(F)(F)F)cc2C(F)(F)F)sc2c1CCC(=O)C2,12% (inactive)
3,CNCc1cccc2c1OCCCCCC[C@@](C)(O)CC1(CC1)S(=O)(=O)c1ccc(cc1)-c1cnc(N)c(n1)C(=O)N2,-74.8% (active)
4,COc1cc(OC(F)(F)F)ccc1C(=O)Nc1sc2c(c1C#N)CCC(=O)C2,100% (inactive)
5,Nc1n[nH]c2cccc(C#Cc3cccc(NC(=O)Nc4cc(C(F)(F)F)cc(C(F)(F)F)c4)c3)c12,-56.8% (active)
6,N#Cc1c(-c2ccc(F)cc2)nc(SCc2ccc([N+](=O)[O-])cc2)nc1N1CCOCC1,77.4% (inactive)
7,CC1=N/C(=C\c2ccc(N(C)C)cc2)C(=O)N1CCc1ccc(S(N)(=O)=O)cc1,107% (inactive)
8,CN(CCF)c1ccc(/C=C/C(=O)c2ccc(N)cc2O)cc1,71.9% (inactive)
9,O=C(c1ccc(Cl)cc1)C1[C@H](c2ccccc2Br)[C@@H](c2ccccc2)NC12C(=O)Nc1ccccc12 (some centres not stated),0.679% (active)
10,O=C(Nc1cc(Cl)cc(Cl)c1)Nc1cc(Cl)cc(Cl)c1,-16.2% (active)
11,O=C(c1ccc(O)cc1)C1[C@H](c2ccc(Br)cc2)[C@@H](c2ccccc2)NC12C(=O)Nc1ccc(Br)cc12 (some centres not stated),6.63% (active)
12,COc1ccccc1[C@H]1C(C(=O)c2ccc(O)cc2)C2(N[C@@H]1c1ccccc1)C(=O)Nc1ccc(Br)cc12 (some centres not stated),20.2% (inactive)
13,CN1CCN(c2ccc(C(=O)/C=C/c3ccc(C#N)cc3)cc2)CC1,97.1% (inactive)
14,CC(C)(C)Nc1nc2cc(Cl)c(Cl)cc2nc1S(C)(=O)=O,73.1% (inactive)
15,COc1cc(/C=C/C(=O)c2cc(OC)c(OC)c(OC)c2)ccc1Oc1nc(Nc2ccc(F)cc2)nc(N(C)C)n1,-23% (active)
16,C=C1CCC2C3(C)COC(c4cc(F)cc(F)c4)OC3CCC2(C)C1C/C=C1/C(=O)OCC1O (configuration not stated),13.1% (inactive)
17,Cc1cc(C(F)(F)F)ccc1C(=O)Nc1sc2c(c1C#N)CCC(=O)C2,4.71% (active)
18,N#Cc1c(Cl)nc(SCc2ccc(F)cc2)nc1-c1ccc(F)cc1,103% (inactive)
